Laboratory results taken from paper PMC7862700, “An all-to-all approach to the identification of sequence-specific readers for epigenetic DNA modifications on cytosine”.

Key:
Experiment in all cases: DAPPL (digital affinity profiling via proximity ligation, sequencing); 10 mM Tris-HCl pH 7.5, 50 mM NaCl, 1 mM DTT, 4% glycerol, room temperature, 30 min; GST-TFs on glutathione beads, 16-mer random dsDNA library, 0.1% formaldehyde crosslink after washing; high values mean tight binding
[1] = molecular target: T1, FLI1 (Homo sapiens, UniProt Q01543 1-452); conditions: protein: recombinant; tags: N-terminal GST; dsDNA, one strand shown
T1 sequence: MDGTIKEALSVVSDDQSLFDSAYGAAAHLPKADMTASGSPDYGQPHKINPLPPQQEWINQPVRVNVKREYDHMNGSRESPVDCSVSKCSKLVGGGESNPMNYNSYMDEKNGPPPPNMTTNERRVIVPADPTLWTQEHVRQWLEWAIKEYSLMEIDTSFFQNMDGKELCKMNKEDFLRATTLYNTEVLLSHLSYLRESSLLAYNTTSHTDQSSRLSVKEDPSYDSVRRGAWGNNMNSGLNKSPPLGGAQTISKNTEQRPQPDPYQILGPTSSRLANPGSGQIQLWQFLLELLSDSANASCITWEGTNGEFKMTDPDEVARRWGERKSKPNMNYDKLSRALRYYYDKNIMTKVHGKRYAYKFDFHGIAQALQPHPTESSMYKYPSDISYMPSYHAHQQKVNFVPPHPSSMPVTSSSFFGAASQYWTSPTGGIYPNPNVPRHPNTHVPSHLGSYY
Outline: (§1)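 Sequencing on an Illumina NextSeq500 followed washing, crosslinking with 0.1% formaldehyde, proximity ligation (BsaI/T4 ligase, 1 h, 37 °C) and PCR amplification of pools that had been incubated for 30 min at room temperature with 200 nmole of a random double-stranded 16-mer DNA library in Tris/NaCl/DTT/glycerol buffer. Each pool held DNA-barcoded human transcription factors, expressed in yeast as GST fusions and captured on glutathione beads, plus a tag-only sample. Binding signal is a hexamer's read frequency for a factor divided by its frequency in the tag-only sample.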

[2] = molecular target: T2, ELK1 (Homo sapiens, UniProt P19419 1-428); conditions: protein: recombinant; tags: N-terminal GST; dsDNA, one strand shown
T2 sequence: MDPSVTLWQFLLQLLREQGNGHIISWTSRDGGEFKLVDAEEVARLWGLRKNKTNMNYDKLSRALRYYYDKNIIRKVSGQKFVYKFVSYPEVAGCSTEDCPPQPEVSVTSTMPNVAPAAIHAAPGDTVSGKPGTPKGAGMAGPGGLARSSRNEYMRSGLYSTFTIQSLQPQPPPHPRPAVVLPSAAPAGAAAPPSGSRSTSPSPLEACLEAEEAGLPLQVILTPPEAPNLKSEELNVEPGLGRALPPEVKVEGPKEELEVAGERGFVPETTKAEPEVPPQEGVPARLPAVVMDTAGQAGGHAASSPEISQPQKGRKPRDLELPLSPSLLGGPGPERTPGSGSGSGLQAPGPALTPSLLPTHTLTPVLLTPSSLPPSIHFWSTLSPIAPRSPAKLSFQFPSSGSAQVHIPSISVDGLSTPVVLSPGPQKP
Outline: as §1

[3] = molecular target: T3, GABPA (Homo sapiens, UniProt Q06546 1-454); conditions: protein: recombinant; tags: N-terminal GST; dsDNA, one strand shown
T3 sequence: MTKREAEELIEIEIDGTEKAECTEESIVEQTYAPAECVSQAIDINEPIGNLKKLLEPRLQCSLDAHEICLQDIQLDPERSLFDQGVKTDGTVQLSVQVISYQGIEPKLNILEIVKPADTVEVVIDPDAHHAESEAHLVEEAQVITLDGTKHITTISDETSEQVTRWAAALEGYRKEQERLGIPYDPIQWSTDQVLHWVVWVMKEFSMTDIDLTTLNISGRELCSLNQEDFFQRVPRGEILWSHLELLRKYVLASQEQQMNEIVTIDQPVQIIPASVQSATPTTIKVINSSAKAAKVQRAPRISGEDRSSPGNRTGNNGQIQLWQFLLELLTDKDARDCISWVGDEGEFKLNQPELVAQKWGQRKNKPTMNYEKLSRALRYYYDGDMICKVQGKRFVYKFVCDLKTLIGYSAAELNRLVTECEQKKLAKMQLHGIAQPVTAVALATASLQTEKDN
Outline: as §1

[4] = molecular target: T4, ERG (Homo sapiens, UniProt P11308 1-479); conditions: protein: recombinant; tags: N-terminal GST; dsDNA, one strand shown
T4 sequence: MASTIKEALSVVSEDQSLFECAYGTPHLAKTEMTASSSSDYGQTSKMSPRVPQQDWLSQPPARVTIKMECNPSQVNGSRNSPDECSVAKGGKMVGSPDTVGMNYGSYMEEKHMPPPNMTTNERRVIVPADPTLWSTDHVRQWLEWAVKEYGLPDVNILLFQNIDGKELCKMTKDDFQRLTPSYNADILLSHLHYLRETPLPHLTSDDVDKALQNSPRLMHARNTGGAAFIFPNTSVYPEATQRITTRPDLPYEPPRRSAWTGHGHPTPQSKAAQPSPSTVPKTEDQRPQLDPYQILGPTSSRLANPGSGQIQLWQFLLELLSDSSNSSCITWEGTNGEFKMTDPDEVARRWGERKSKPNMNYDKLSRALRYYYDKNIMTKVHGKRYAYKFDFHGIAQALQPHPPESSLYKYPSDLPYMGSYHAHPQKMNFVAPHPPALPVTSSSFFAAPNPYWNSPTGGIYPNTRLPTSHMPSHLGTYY
Outline: as §1

[5] = molecular target: ELF1 (Homo sapiens, UniProt P32519 1-619); conditions: protein: recombinant; tags: N-terminal GST; dsDNA, one strand shown
Outline: as §1

[6] = molecular target: T5, EHF (Homo sapiens, UniProt Q9NZC4 1-300); conditions: protein: recombinant; tags: N-terminal GST; dsDNA, one strand shown
T5 sequence: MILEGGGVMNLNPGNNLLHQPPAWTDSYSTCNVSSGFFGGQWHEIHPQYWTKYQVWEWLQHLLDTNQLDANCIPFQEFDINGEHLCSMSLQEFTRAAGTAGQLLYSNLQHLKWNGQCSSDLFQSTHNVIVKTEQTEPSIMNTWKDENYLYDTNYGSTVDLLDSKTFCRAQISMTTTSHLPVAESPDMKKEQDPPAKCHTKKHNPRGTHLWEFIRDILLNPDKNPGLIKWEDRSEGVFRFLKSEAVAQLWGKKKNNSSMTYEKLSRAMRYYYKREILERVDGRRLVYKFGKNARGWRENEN
Outline: as §1

[7] = molecular target: SPI1 (Homo sapiens, UniProt P17947 1-270); conditions: protein: recombinant; tags: N-terminal GST; dsDNA, one strand shown
Outline: as §1

[8] = molecular target: SPIB (Homo sapiens, UniProt Q01892 1-262); conditions: protein: recombinant; tags: N-terminal GST; dsDNA, one strand shown
Outline: as §1

[9] = molecular target: T6, ELK3 (Homo sapiens, UniProt P41970 1-407); conditions: protein: recombinant; tags: N-terminal GST; dsDNA, one strand shown
T6 sequence: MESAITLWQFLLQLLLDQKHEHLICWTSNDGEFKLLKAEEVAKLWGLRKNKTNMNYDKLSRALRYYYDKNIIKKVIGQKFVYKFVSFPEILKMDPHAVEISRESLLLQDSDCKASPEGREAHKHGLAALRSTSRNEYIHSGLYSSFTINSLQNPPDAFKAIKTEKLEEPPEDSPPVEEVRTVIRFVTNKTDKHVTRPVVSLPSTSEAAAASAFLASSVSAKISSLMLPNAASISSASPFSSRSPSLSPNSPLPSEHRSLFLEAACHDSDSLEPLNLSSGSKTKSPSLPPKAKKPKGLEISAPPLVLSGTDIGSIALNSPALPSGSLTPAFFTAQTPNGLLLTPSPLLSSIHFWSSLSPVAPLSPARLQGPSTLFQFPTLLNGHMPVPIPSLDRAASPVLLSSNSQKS
Outline: as §1

[10] = molecular target: T7, FEV (Homo sapiens, UniProt Q99581 1-238); conditions: protein: recombinant; tags: N-terminal GST; dsDNA, one strand shown
T7 sequence: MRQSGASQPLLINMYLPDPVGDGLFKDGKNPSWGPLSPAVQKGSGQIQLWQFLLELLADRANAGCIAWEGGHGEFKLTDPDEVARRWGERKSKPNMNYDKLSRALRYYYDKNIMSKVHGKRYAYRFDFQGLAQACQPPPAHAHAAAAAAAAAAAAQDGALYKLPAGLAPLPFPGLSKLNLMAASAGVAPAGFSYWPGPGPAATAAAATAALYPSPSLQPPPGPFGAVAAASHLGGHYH
Outline: as §1

[11] = molecular target: ETV5 (Homo sapiens, UniProt P41161 1-510); conditions: protein: recombinant; tags: N-terminal GST; dsDNA, one strand shown
Outline: as §1

[12] = molecular target: HSF1 (Homo sapiens, UniProt Q00613 1-529); conditions: protein: recombinant; tags: N-terminal GST; chain copies: 3; dsDNA, one strand shown
Outline: as §1

[13] = molecular target: T8, SPIC (Homo sapiens, UniProt Q8N5J4 1-248); conditions: protein: recombinant; tags: N-terminal GST; dsDNA, one strand shown
T8 sequence: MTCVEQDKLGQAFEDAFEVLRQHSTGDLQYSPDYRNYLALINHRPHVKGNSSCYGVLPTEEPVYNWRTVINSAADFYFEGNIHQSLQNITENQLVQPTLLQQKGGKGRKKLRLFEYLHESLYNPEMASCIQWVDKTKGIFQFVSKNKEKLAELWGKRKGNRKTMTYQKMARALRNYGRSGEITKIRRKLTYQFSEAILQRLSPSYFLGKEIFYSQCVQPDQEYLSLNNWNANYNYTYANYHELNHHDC
Outline: as §1

[14] = molecular target: ELF4 (Homo sapiens, UniProt Q99607 1-663); conditions: protein: recombinant; tags: N-terminal GST; dsDNA, one strand shown
Outline: as §1

[15] = molecular target: T9, ELK4 (Homo sapiens, UniProt P28324-2 1-405); conditions: protein: recombinant; tags: N-terminal GST; dsDNA, one strand shown
T9 sequence: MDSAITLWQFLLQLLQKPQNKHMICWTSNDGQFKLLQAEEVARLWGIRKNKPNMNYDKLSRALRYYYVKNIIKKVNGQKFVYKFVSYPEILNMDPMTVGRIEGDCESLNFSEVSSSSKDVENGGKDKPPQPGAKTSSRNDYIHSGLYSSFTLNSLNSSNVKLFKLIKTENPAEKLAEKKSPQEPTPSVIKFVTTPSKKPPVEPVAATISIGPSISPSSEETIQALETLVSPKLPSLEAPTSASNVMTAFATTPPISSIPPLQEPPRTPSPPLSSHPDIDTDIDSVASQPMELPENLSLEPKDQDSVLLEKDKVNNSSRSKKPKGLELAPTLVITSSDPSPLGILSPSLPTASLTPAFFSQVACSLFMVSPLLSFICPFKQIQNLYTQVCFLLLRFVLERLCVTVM
Outline: as §1

[16] = molecular target: T10, ETV2 (Homo sapiens, UniProt O00321 1-342); conditions: protein: recombinant; tags: N-terminal GST; dsDNA, one strand shown
T10 sequence: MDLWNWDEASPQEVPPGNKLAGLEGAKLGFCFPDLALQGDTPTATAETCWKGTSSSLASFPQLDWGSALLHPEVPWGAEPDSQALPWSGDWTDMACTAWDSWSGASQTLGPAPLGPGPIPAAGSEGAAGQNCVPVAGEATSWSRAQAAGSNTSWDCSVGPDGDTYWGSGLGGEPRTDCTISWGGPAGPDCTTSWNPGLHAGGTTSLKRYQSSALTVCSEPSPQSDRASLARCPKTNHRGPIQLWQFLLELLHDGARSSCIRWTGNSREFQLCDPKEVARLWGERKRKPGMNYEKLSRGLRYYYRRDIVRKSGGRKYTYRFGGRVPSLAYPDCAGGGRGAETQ
Outline: as §1

[17] = molecular target: T11, ELF3 (Homo sapiens, UniProt P78545 1-371); conditions: protein: recombinant; tags: N-terminal GST; dsDNA, one strand shown
T11 sequence: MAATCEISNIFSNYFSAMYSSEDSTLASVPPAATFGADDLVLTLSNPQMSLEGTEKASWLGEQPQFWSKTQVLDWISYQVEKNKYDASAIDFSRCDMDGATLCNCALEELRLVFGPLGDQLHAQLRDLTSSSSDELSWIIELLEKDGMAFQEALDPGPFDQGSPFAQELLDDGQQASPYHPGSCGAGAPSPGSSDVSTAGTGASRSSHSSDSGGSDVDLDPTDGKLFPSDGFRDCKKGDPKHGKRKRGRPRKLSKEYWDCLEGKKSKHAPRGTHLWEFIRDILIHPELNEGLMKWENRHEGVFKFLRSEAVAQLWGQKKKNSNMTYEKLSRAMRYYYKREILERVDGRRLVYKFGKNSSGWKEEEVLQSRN
Outline: as §1

[18] = molecular target: CRX (Homo sapiens, UniProt O43186 1-299); conditions: protein: recombinant; tags: N-terminal GST; dsDNA, one strand shown
Outline: as §1

[19] = molecular target: ETV1 (Homo sapiens, UniProt P50549 1-477); conditions: protein: recombinant; tags: N-terminal GST; dsDNA, one strand shown
Outline: as §1

Chain of HSF1 (Q00613 whole entry): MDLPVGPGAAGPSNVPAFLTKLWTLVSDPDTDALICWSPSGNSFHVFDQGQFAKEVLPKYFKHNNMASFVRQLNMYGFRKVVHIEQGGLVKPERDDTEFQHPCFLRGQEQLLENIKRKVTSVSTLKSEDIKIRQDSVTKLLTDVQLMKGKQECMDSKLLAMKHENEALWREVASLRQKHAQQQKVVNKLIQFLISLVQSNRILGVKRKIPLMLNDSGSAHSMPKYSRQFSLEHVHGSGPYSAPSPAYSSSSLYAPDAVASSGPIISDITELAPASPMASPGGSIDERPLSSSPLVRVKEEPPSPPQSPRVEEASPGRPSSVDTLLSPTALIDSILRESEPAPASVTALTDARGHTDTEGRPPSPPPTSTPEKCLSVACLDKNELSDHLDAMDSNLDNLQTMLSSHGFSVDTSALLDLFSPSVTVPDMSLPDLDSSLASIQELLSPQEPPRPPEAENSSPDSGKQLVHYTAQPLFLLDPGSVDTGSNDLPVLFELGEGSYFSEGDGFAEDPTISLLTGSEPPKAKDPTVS
Chain of ELF4 (Q99607 whole entry): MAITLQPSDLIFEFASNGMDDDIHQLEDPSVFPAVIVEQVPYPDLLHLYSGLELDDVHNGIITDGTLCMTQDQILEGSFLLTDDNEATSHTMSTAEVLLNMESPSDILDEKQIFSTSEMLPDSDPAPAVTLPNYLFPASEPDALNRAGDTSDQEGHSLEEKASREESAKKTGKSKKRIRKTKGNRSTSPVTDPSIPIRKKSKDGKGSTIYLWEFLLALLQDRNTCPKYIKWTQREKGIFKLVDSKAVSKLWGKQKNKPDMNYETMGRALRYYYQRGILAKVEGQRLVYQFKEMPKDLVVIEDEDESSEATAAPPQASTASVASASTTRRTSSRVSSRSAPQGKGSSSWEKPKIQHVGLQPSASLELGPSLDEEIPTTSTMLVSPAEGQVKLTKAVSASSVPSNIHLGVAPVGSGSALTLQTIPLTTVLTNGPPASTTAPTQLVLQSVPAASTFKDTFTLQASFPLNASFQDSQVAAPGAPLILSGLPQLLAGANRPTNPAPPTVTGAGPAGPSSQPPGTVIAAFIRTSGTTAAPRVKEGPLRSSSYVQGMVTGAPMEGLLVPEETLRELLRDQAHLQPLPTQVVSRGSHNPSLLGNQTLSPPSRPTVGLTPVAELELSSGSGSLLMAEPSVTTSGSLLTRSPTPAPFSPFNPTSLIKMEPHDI
Chain of ETV5 (P41161 whole entry): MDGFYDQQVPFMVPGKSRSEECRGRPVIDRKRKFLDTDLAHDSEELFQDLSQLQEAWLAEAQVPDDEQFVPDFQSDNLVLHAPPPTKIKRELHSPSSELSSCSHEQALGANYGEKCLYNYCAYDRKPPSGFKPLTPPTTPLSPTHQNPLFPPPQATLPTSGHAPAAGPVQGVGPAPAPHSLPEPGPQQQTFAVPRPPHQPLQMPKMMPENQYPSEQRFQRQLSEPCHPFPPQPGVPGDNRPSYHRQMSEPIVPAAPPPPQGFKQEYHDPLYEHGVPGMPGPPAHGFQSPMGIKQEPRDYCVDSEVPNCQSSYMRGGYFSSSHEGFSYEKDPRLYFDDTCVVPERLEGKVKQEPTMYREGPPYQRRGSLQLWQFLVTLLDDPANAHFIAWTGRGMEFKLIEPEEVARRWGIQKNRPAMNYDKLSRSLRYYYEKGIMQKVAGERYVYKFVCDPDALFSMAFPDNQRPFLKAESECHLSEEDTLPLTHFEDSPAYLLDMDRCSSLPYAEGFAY
Chain of SPIB (Q01892 whole entry): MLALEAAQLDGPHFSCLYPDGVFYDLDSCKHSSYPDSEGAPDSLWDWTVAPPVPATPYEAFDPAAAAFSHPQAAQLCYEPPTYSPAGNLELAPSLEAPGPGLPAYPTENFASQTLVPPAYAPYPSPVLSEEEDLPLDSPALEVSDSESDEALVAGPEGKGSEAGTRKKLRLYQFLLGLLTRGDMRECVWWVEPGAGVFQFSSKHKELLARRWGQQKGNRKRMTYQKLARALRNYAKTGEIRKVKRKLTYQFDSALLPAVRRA
Chain of CRX (O43186 whole entry): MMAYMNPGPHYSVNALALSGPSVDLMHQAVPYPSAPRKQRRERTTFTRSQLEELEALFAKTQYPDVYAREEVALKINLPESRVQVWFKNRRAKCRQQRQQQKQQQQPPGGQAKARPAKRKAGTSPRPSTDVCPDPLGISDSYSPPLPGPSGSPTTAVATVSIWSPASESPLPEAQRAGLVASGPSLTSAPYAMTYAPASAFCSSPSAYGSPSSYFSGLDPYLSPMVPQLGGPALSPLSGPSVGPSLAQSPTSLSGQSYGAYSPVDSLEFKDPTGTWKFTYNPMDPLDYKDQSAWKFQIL
Chain of ELF1 (P32519 whole entry): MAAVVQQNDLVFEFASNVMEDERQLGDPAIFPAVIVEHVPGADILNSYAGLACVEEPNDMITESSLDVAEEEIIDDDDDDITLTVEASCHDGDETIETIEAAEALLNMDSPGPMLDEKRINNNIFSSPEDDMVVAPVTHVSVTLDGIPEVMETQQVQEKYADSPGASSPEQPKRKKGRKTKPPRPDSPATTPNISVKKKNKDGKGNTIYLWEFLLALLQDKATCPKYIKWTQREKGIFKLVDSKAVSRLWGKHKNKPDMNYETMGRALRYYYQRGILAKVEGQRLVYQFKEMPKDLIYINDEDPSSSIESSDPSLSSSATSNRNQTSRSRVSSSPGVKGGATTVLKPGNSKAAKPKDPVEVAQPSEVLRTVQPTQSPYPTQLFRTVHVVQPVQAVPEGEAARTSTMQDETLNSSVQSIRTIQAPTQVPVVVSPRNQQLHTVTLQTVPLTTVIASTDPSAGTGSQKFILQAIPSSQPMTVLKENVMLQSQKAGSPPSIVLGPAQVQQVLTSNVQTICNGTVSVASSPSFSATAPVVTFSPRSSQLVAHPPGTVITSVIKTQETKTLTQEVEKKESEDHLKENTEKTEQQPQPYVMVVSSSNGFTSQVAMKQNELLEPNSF
Chain of ETV1 (P50549 whole entry): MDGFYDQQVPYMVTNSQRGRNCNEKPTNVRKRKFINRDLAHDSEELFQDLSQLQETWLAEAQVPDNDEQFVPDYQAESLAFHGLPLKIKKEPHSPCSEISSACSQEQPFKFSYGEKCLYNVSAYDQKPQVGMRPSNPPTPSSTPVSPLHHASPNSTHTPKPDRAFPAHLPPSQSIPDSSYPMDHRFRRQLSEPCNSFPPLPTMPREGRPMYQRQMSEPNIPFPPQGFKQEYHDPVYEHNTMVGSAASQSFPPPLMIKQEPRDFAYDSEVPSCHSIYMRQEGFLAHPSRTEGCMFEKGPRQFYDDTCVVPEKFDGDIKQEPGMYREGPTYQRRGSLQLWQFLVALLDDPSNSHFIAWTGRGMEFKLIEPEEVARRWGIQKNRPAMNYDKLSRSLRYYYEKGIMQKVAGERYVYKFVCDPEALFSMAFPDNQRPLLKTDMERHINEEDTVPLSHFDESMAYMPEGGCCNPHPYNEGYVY

For ACATCC, the binding signal [1] was 2.58 fold enrichment (6-mer frequency, TF over GST control), the binding signal [2] was 2.73 fold enrichment (6-mer frequency, TF over GST control) and the binding signal [3] was 2.39 fold enrichment (6-mer frequency, TF over GST control). For the same sequence, the binding signal [4] was 3.08 fold enrichment (6-mer frequency, TF over GST control), the binding signal [5] was 2.35 fold enrichment (6-mer frequency, TF over GST control) and the binding signal [6] was 2.7 fold enrichment (6-mer frequency, TF over GST control). The binding signal [7] was 2.5 fold enrichment (6-mer frequency, TF over GST control), the binding signal [8] was 2.69 fold enrichment (6-mer frequency, TF over GST control) and the binding signal [9] was 2.98 fold enrichment (6-mer frequency, TF over GST control). The binding signal [10] was 3.7 fold enrichment (6-mer frequency, TF over GST control), the binding signal [11] was 2.77 fold enrichment (6-mer frequency, TF over GST control) and the binding signal [12] was 1.06 fold enrichment (6-mer frequency, TF over GST control). The binding signal [13] was 2.43 fold enrichment (6-mer frequency, TF over GST control), the binding signal [14] was 2.28 fold enrichment (6-mer frequency, TF over GST control) and the binding signal [15] was 2.29 fold enrichment (6-mer frequency, TF over GST control). The binding signal [16] was 2.61 fold enrichment (6-mer frequency, TF over GST control), the binding signal [17] was 2.38 fold enrichment (6-mer frequency, TF over GST control) and the binding signal [18] was 1.05 fold enrichment (6-mer frequency, TF over GST control). For the same sequence, the binding signal [19] was 2.66 fold enrichment (6-mer frequency, TF over GST control).
